Assay results reported in PubChem BioAssay (NCI).
The panel holds about 83,000 compounds, 20% with a hit somewhere; the sample as a whole holds those more often.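 Step 1: grow cells in 96-well plates. Step 2: add test compound at a single concentration. Step 3: incubate 48 h. Step 4: record percent growth.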 Unmarked numbers belong to inactive results. Calls of active or inactive are those of the source. How the source made its calls: active means growth percent below 10; inactive means the rest.

Legend:
Assay in all cases: NCI-60 one-dose screen, 48 h (100 = growth as untreated, 0 = no growth, -100 = all killed)
Conditions in all cases: 10 µM unless noted
[1] = system: HCT-15 colon
[2] = system: HT29 colon
[3] = system: SNB-75 CNS
[4] = system: SNB-19 CNS
[5] = system: U251 CNS
[6] = system: PC-3 prostate
[7] = system: SK-MEL-5 melanoma
[8] = system: UACC-62 melanoma
[9] = system: LOX IMVI melanoma
[10] = system: SK-MEL-28 melanoma

N#C/C(=C/c1ccc([N+](=O)[O-])cc1)n1nnc2cc(F)c(F)cc21
growth [1]: -7.15% (active)
growth [2]: 69.4%
growth [3]: 74.9%
growth [4]: 73.7%
growth [5]: 59%
growth [6]: 52.5%
growth [7]: 88.6%
growth [8]: 57.2%
growth [9]: 42.4%
growth [10]: 97.6%

CCc1ccc(Oc2cn[nH]c2-c2ccc(OCCc3ccc(F)cc3)cc2O)cc1
growth [1]: 74.3%
growth [2]: 42.4%
growth [3]: 79%
growth [4]: 108%
growth [5]: 53.5%
growth [6]: 72.2%
growth [7]: 97.5%
growth [8]: 88.6%
growth [9]: 86.8%
growth [10]: 87.3%

COc1ccc(C/C(C)=C(/c2ccc(OCCN3CCCCC3)cc2)c2ccc(OC(=O)NCc3ccccc3)cc2)cc1
growth [1]: -85.4% (active)
growth [2]: -87.8% (active)
growth [3]: -88.9% (active)
growth [4]: -90.6% (active)
growth [5]: -97.5% (active)
growth [6]: -95.9% (active)
growth [7]: -100% (active)
growth [8]: -92.9% (active)
growth [9]: -93% (active)
growth [10]: -85.8% (active)

COc1ccccc1NC(=O)Cn1cc(CN2CCN(c3ccnc4cc(Cl)ccc34)CC2)nn1
growth [1]: 91.8%
growth [2]: 105%
growth [3]: 75.2%
growth [4]: 93.2%
growth [5]: 97.1%
growth [6]: 71.8%
growth [7]: 73%
growth [8]: 83.9%
growth [9]: 95.1%
growth [10]: 84.1%

O=C1/C(=C/c2ccc(Cl)cc2)COc2ccc(O)cc21
growth [1]: 29.3%
growth [2]: 15.3%
growth [3]: 84.5%
growth [4]: 82.1%
growth [5]: 44.9%
growth [6]: 69.8%
growth [7]: 96.8%
growth [8]: 78.1%
growth [9]: -42.6% (active)
growth [10]: 96.8%

Cc1ccc(-c2nc3nc(-c4ccc(F)cc4)nc(N4CCNCC4)c3o2)cc1
growth [1]: -80% (active)
growth [2]: -78.1% (active)
growth [3]: -2.57% (active)
growth [4]: 40.5%
growth [5]: -30.9% (active)
growth [6]: 14.8%
growth [7]: 96.9%
growth [8]: 91.1%
growth [9]: -92% (active)
growth [10]: 114%

COc1ccc(/C=C2\C(=O)N=C3N2NC(c2cc(Br)ccc2O)C=C(C)N3c2ccccc2)cc1 (stereo not given)
growth [1]: 103%
growth [2]: 106%
growth [3]: 99%
growth [4]: 93.8%
growth [5]: 93.8%
growth [6]: 92.1%
growth [7]: 97%
growth [8]: 90.6%
growth [9]: 95%
growth [10]: 99.1%

COC(C(=O)[C@@H](O)[C@@H](C)O)[C@@H]1Cc2cc3cc(O[C@H]4C[C@@H](O[C@H]5C[C@@H](O)[C@H](O)C(C)O5)[C@H](O)C(C)O4)c(C)c(O)c3c(O)c2C(=O)[C@H]1O[C@H]1C[C@@H](O[C@H]2C[C@@H](O[C@H]3C[C@@H](O)[C@H](OC)C(C)O3)[C@@H](O)C(C)O2)[C@H](O)C(C)O1 (stereo not given in full)
growth [1]: 8.46% (active)
growth [2]: -13.6% (active)
growth [3]: -57% (active)
growth [4]: 12.4%
growth [5]: 2.99% (active)
growth [6]: 11.2%
growth [7]: -36.9% (active)
growth [8]: -35.4% (active)
growth [9]: -8.28% (active)
growth [10]: -34.1% (active)

CCCCCCCCn1ccc2cc(NC(=O)Cn3cc(CN4CCCCC4)nn3)ccc21
growth [1]: -40.7% (active)
growth [2]: -61.2% (active)
growth [3]: 73.4%
growth [4]: -49.2% (active)
growth [5]: -53.6% (active)
growth [6]: 54.6%
growth [7]: -93% (active)
growth [8]: -81.4% (active)
growth [9]: -80.3% (active)
growth [10]: -85.4% (active)

CNC(=O)c1cc(Oc2ccc3c(c2)sc2nc(-c4cc(OC)c(OC)c(OC)c4)cn23)ccn1
growth [1]: 54.1%
growth [2]: 65.3%
growth [3]: 50.3%
growth [4]: 82.2%
growth [5]: 61.9%
growth [6]: 34.3%
growth [7]: -13.9% (active)
growth [8]: 44.5%
growth [9]: 58%
growth [10]: 63.5%

CC(=O)Nc1nc2ccc(NS(=O)(=O)c3cccc4c(N(C)C)cccc34)cc2[nH]1
growth [1]: 72.9%
growth [2]: 63%
growth [3]: 31%
growth [4]: 52.3%
growth [5]: 70.2%
growth [6]: 60.2%
growth [7]: 21.5%
growth [8]: 27.3%
growth [9]: 53.6%
growth [10]: 57.9%

N#Cc1nc(-c2ccccc2)oc1S(=O)(=O)N1CCOCC1
growth [1]: -15.4% (active)
growth [2]: 99.5%
growth [3]: 94.4%
growth [4]: 91.7%
growth [5]: 93.7%
growth [6]: 100%
growth [7]: 91.6%
growth [8]: 91%
growth [9]: 68.2%
growth [10]: 106%

O=[N+]([O-])c1ccc(S(=O)(=O)N2CCN(C3=NS(=O)(=O)c4ccccc4N3c3ccccc3)CC2)cc1
growth [1]: 109%
growth [2]: 110%
growth [3]: 90.2%
growth [4]: 101%
growth [5]: 101%
growth [6]: 87.4%
growth [7]: 90.7%
growth [8]: 98.2%
growth [9]: 97.2%
growth [10]: 135%

C=C(C)[C@@H]1CC[C@]2(C(=O)NCC#CCN3CCN(C)CC3)CC[C@]3(C)[C@H](CC[C@@H]4[C@@](C)(CCC#N)[C@H](C(=C)C)CC[C@]43C)[C@@H]12
growth [1]: 20%
growth [2]: -12.7% (active)
growth [3]: 64.7%
growth [4]: 78.2%
growth [5]: 45.3%
growth [6]: 35.5%
growth [7]: 64.6%
growth [8]: -8.49% (active)
growth [9]: 10.4%
growth [10]: 78.1%

Cn1ccc2c3c(ccc21)CC3=O
growth [1]: 105%
growth [2]: 116%
growth [3]: 97.7%
growth [4]: 105%
growth [5]: 111%
growth [6]: 110%
growth [7]: 115%
growth [8]: 99.1%
growth [9]: 119%
growth [10]: 112%

NC(=O)CCC(C(=O)O)N1C(=O)c2ccc(O)cc2C1=O (stereo not given)
growth [1]: 101%
growth [2]: 119%
growth [3]: 128%
growth [4]: 110%
growth [5]: 100%
growth [6]: 98.6%
growth [7]: 107%
growth [8]: 111%
growth [9]: 97.2%
growth [10]: 124%

CC1=NN(c2nc(SCC(=O)Nc3nc4ccc(C)cc4s3)nc(-c3ccccc3)c2C#N)C(=O)C1
growth [1]: 105%
growth [2]: 104%
growth [3]: 75.4%
growth [4]: 97.3%
growth [5]: 102%
growth [6]: 97.1%
growth [7]: 100%
growth [8]: 94.3%
growth [9]: 101%
growth [10]: 105%

C=C(C)[C@@H]1CC[C@]2(C(=O)N3CCN(C)CC3)CC[C@]3(C)[C@H](CC[C@@H]4[C@@]5(C)CC(=C/c6ccncc6)/C(=N/O)C(C)(C)[C@@H]5CC[C@]43C)[C@@H]12
growth [1]: 65.5%
growth [2]: 41.1%
growth [3]: 66.1%
growth [4]: 79.7%
growth [5]: 70.2%
growth [6]: 44.8%
growth [7]: 59.9%
growth [8]: 78.5%
growth [9]: 86%
growth [10]: 96.4%

CC1=Nc2cnc(Nc3ccc(OCCN4CCCC4)cc3)nc2Nc2ccccc21
growth [1]: 33.9%
growth [2]: 60.9%
growth [3]: 20.1%
growth [4]: 91.1%
growth [5]: 80.9%
growth [6]: 61.7%
growth [7]: 71.6%
growth [8]: 84.3%
growth [9]: 52.2%
growth [10]: 94%

CCOC(=O)c1cc(C(=O)c2cc(OC)c(OC)c(OC)c2)n2ccc(-c3ccncc3)cc12
growth [1]: 99.4%
growth [2]: 91.5%
growth [3]: 88.8%
growth [4]: 94.4%
growth [5]: 93.2%
growth [6]: 75.2%
growth [7]: 82.8%
growth [8]: 98.4%
growth [9]: 99%
growth [10]: 110%

O=C(NCc1ccccc1)Nc1ccccc1CNc1nc(Nc2ccc(OCCN3CCCC3)cc2)ncc1Cl
growth [1]: 56.6%
growth [2]: 68.4%
growth [3]: 82.4%
growth [4]: 94.3%
growth [5]: 45.5%
growth [6]: 94.5%
growth [7]: 95.2%
growth [8]: 98.6%
growth [9]: 88.8%
growth [10]: 105%

C=C(C)[C@@H]1CC[C@]2(C(=O)OC)CC[C@]3(C)[C@H](CC[C@@H]4[C@@]5(C)C/C(=C/NC(N)=S)C(=O)C(C)(C)[C@@H]5CC[C@]43C)[C@@H]12
growth [1]: 92.8%
growth [2]: 71%
growth [3]: 118%
growth [4]: 97.1%
growth [5]: 90.7%
growth [6]: 67.6%
growth [7]: 87.1%
growth [8]: 87.4%
growth [9]: 90.2%
growth [10]: 98.9%

N#CC1C=CN(CC(N)=O)c2ccc3cccnc3c21 (stereo not given)
growth [1]: 96.2%
growth [2]: 88.3%
growth [3]: 87.2%
growth [4]: 96.1%
growth [5]: 91.7%
growth [6]: 84.2%
growth [7]: 96.5%
growth [8]: 96.9%
growth [9]: 97.5%
growth [10]: 104%
